# Only some compounds are listed: those with a hit (about 2.8% of all), similar ones and a draw of the others.
# PMP22 txn – modulators of PMP22 gene transcription in S16 Schwann cells; Potency, µM (top dose mostly 57.5 µM), actives largely listed as inhibitors; AID 1508649; 2% of 43,000 active; S16 Pmp22-F2sN Schwann cells, FLuc/NLuc coincidence luminescence, 24 h; active = clear falling dose curves in both reporters; inconclusive = both reporters move, but less clearly or upward; inactive = either reporter flat; the % is the NLuc reporter signal
#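 qHTS, 1536-well. Cells seeded, compounds added by pin tool, 24 h 37C. Nano-Glo reagent 1 (lysis/FLuc), 10 min RT, read; Stop&Glo, 10 min RT, read NLuc.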
# pS6 MEF inh – inhibitors of mTORC1 signaling in Tsc2-/- p53-/- MEF cells; Tsc2-/- p53-/- MEF, phospho-rpS6 immunofluorescence/PI, 24 h; Potency, µM (series often up to 38.3 µM), most hits filed as inhibitors; 0.78% of 44,000 active; note: nearly all actives have a fitted effect of over 50% in size
#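 Cell-based qHTS: Tsc2-/- p53-/- MEF, 24 h cpd, 37 °C; fix/perm, anti-phospho-S6 Alexa-488 + PI; Acumen 488 nm scan; pS6/PI ratio, % positive cells; rapamycin 7.5 nM = inhibition ref; PI count = viability.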
# GALC G270D act – raises human GALC G270D mutant activity in cells; P54803; 145M-Twi-hGALC-G270D cells (Twitcher mouse brain line with human GALC G270D), HMU-beta-Gal fluorescence, 48 h; Potency, µM (series often up to 57.5 µM), most hits filed as activators; 0.1% of 45,000 active; AID 1159614; note: nearly all actives have a fitted effect of over 65% in size
#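 Fluorescence readout: HMU-β-gal cleavage by mutant GALC (0.1 mM final, citrate/phosphate pH 5.2 with 1 mg/mL taurocholate), stopped with carbonate/bicarbonate plus Triton X-100. Cells: murine Twitcher 145M-Twi expressing human G270D GALC; qHTS for activators.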
# S16 viability – cytotoxicity in S16 Pmp22-F2sN Schwann cells. AID 1508642. S16 Pmp22-F2sN Schwann cells (luciferase reporters placed in the Pmp22 gene) viability, CellTiter-Glo, 24 h. Potency, µM (doses to about 57.5 µM), usual class: cytotoxic. 0.48% of 43,000 active; note: nearly all actives have a fitted effect of over 65% in size
#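 CellTiter-Glo counter-screen, qHTS, 1536-well. Cells: S16(c9) Pmp22-F2sN, 500-1,000/well in DMEM + 10% FBS. Cpd 23 nL pin transfer, 24 h, 37C/5% CO2. Read: luminescence, CCD imager.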
# NLuc sat counter – NanoLuc enzyme inhibition artifact for PMP22 screen. shares compounds with PMP22 txn. Secreted NLuc enzyme (filtered S16 cell medium), Nano-Glo luminescence. Potency, µM (series often up to 57.5 µM), most hits filed as inhibitors. 4% of 690 active. AID 1508638
# NLuc Km counter – inhibits NanoLuc under Km conditions, PMP22 counter-screen | shares compounds with PMP22 txn | secreted NLuc enzyme, coelenterazine luminescence, Km conditions | Potency, µM (top dose mostly 57.5 µM), usual class: inhibitors | 5% of 690 active
# FLuc ctr PMP22 – counter-screen for PMP22 expression modulators: firefly luciferase inhibition; shares compounds with PMP22 txn; 690 tested, under 10 active; purified P. pyralis FLuc, luminescence, 10 min; Potency, µM (titrated, usually from 57.5 µM), hits mostly inhibitors
# Target sequence (P08659 whole entry, looked up): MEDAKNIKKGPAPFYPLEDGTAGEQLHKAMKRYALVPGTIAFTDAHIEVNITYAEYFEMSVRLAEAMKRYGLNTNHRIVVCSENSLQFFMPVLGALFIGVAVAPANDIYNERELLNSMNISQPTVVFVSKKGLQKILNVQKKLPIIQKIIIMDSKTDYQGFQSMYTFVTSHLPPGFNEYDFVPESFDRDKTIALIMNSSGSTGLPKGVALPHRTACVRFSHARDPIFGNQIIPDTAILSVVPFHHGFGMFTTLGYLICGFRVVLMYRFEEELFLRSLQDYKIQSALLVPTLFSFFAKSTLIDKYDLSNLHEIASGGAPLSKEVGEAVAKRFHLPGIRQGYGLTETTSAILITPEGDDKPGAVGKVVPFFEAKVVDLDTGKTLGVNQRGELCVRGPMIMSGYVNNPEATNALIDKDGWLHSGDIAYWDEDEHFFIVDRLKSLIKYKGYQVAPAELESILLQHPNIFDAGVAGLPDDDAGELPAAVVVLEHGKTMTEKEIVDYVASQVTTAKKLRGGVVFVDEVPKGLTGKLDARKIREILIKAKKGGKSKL
# S16 viab conf – S16 Schwann cell cytotoxicity, confirmatory; 7% of 690 active; S16 Schwann cells viability, CellTiter-Glo ATP luminescence, 24 h; Potency, µM (series often up to 57.5 µM), hits mostly cytotoxic; shares compounds with PMP22 txn
# PMP22 txn conf – PMP22 transcription modulation, confirmatory | shares compounds with PMP22 txn | S16 Schwann cells Pmp22-F2sN, dual luciferase, 24 h | Potency, µM (series often up to 57.5 µM), most hits filed as inhibitors | 22% of 690 active | AID 1508646; active = clear falling dose curves in both reporters; inconclusive = both reporters move, but less clearly or upward; inactive = either reporter flat; the % is the FLuc reporter signal
# PMP22 HiBiT cnf – rat PMP22 protein level modulation, confirmatory. Potency, µM (doses to about 27.9 µM), hits mostly inhibitors. shares compounds with PMP22 txn. AID 1508647. S16 Schwann cells Pmp22-HiBiT, luminescence, 48 h. 95 tested, under 10 active
# Target sequence (P25094 whole entry, looked up): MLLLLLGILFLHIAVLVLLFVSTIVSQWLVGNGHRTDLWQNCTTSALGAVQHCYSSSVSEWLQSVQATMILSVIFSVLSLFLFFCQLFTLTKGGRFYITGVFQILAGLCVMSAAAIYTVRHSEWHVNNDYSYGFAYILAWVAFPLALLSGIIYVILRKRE
# Numbers stand for hits; – = inactive; ? = inconclusive; · = not tested or not shown. Unless noted, calls come from the whole dose curve; as a rule, active = well fitted curve in the direction sought with a large enough effect; inconclusive = small, poorly fitted or top-dose-only effect, or another doubt; inactive = no such curve, though single readings can be large; an effect the other way counts as inactive or inconclusive.
SMILES,PMP22 txn,pS6 MEF inh,GALC G270D act,S16 viability,NLuc sat counter,NLuc Km counter,FLuc ctr PMP22,S16 viab conf,PMP22 txn conf,others
COc1ccc(OC)c(NC(=O)CSc2c3c(nc4ccccc24)CCCC3)c1,9.5µM,?,–,?,?,?,–,?,12µM,PMP22 HiBiT cnf=?
Cc1ccc(CNC(=O)c2ccc(-c3nc(CS(=O)(=O)c4ccc(C)cc4)c(C)o3)cc2)cc1,13µM,–,?,?,–,–,–,–,–,
COc1ccc(NC(=O)CCCn2c(=O)c3cccn3c3cccnc32)cc1Cl,15µM,–,–,–,–,–,–,–,–,
CCOc1ccccc1NC(=O)C1CCN(S(=O)(=O)c2c(C)noc2/C=C/c2ccco2)CC1,9.5µM,–,–,–,?,–,–,–,–,
Cc1cccc(-c2nnn3c2nc(NCCC(C)C)c2ccccc23)c1,13µM,–,–,–,–,–,–,–,–,
Cc1cccc(N2CCN(C(=O)C3CCN(S(=O)(=O)c4ccc5c(c4)oc(=O)n5C)CC3)CC2)c1C,20µM,–,–,–,–,–,–,–,–,
COc1ccc(-c2noc(CSc3nnc(C)n3-c3ccc(OC)cc3)n2)cc1,?,–,–,–,·,·,·,·,·,
CCOc1ccc(C(=O)c2cnc3ccc(Cl)cc3c2S(=O)(=O)c2ccc(C)cc2)cc1,14µM,–,–,–,–,–,–,–,19µM,PMP22 HiBiT cnf=–
CC(=O)/C=C/C=C1/C2CCC(C2)C1(C)C (stereo not given),·,·,–,·,·,·,·,·,·,
CCc1ccc(NCc2cc3cc4c(cc3n(CC(=O)Nc3ccc(OC)cc3)c2=O)OCO4)cc1,–,–,–,?,·,·,·,·,·,
CN(C)CCN1CCN(c2cccc(Cl)c2)C1=O,·,·,–,·,·,·,·,·,·,
COc1ccc(Br)cc1CC1C(=O)Nc2ccccc21 (stereo not given),14µM,–,–,–,?,?,–,–,?,PMP22 HiBiT cnf=–
COc1ccc(NC(=O)CCc2nnc3n(Cc4ccc(C)cc4)c(=O)c4ccccc4n23)cc1,?,–,–,–,·,·,·,·,·,
COC(=O)c1cc(NC(=O)CN(c2ccccc2)S(=O)(=O)N(C)C)ccc1Cl,–,–,–,–,·,·,·,·,·,
Cc1cccc(NC(=O)c2ccc3nc(CCc4ccccc4)oc3c2)c1C,–,–,–,–,·,·,·,·,·,
O=c1[nH]c(=O)n([C@H]2CCCO2)cc1F,·,·,–,·,·,·,·,·,·,
CCN(C(=O)CN(C)S(=O)(=O)c1ccc2c(c1)n(C)c(=O)c(=O)n2C)c1cccc(C)c1,6.5µM,–,–,–,–,–,–,–,–,
O=c1oc2ccccc2cc1-c1cn2cc(Cc3ccc(Br)cc3)sc2n1,?,–,–,–,–,–,–,–,?,
O=C(CCCl)NCc1ccccc1,·,·,–,·,·,·,·,·,·,
Cn1c(=O)oc2cc(S(=O)(=O)N3CCCC(C(=O)N4CCN(c5cccc(Cl)c5)CC4)C3)ccc21 (stereo not given),13µM,–,–,–,–,–,–,–,17µM,PMP22 HiBiT cnf=?
CCCCCn1cc2c(c1-c1ccccc1Br)c(=O)n(C)c(=O)n2C,–,–,–,?,·,·,·,·,·,
COc1ccc(NC(=O)Cn2c(=O)n(CCC(=O)NCc3ccccc3OC)c(=O)c3ccccc32)cc1Cl,15µM,–,–,–,–,–,–,–,13µM,PMP22 HiBiT cnf=?
COc1ccccc1CNC(=O)CSc1nnc(C)c2c(C)n(-c3ccccc3)nc12,15µM,–,–,?,?,–,–,–,?,PMP22 HiBiT cnf=?
COc1cc2ccccc2cc1C(=O)Nc1ccc2oc(-c3cccc(Cl)c3Cl)nc2c1,4.2µM,?,–,?,–,–,–,27µM,12µM,
Cc1cc(C)c(NC(=O)Cn2c(=O)oc3cc(S(=O)(=O)N4CCCCCC4)ccc32)c(C)c1,?,–,–,–,–,–,–,–,?,
SMILES,PMP22 txn,pS6 MEF inh,GALC G270D act,S16 viability,NLuc sat counter,NLuc Km counter,FLuc ctr PMP22,S16 viab conf,PMP22 txn conf,others
Cc1cc(C)cc(NC(=O)Cn2c(=O)oc3cc(S(=O)(=O)N4CCCC4)ccc32)c1,–,–,–,–,·,·,·,·,·,
COc1ccc(NS(=O)(=O)c2ccc3c(c2)CC(C)N3C(=O)C2CCC2)cc1OC (stereo not given),3µM,–,–,–,–,?,–,–,?,
CCCCCOc1ccccc1/C(=C\SC)n1ccnc1,·,·,–,·,·,·,·,·,·,
O=C(NCCc1csc(-c2cccc(F)c2)n1)c1ccccc1C(F)(F)F,?,–,–,–,·,·,·,·,·,
COc1cccc(CNC(=O)Nc2ccc3c(c2)N(C)C(=O)c2ccccc2S3)c1,18µM,–,–,?,?,?,–,–,?,
CCOc1cc(-c2nnc(SCC(=O)NCc3ccccc3)nc2-c2ccc(OC)c(OCC)c2)ccc1OC,8.9µM,–,–,–,?,?,–,–,?,
CCC1=Nc2cc(C(=O)NCc3ccccc3Cl)ccc2Sc2ccc(C)cc21,10µM,?,–,–,–,–,–,–,–,
Cc1ccccc1S(=O)(=O)Cc1ccc(C(=O)NCc2ccccc2Cl)o1,?,–,–,–,–,–,?,–,–,
CC(=O)c1ccc(NS(=O)(=O)c2cc(-c3cnc(C4CC4)o3)ccc2C)cc1,?,–,–,?,·,·,·,·,·,
CC1CCN(S(=O)(=O)c2ccc(N3CCCCS3(=O)=O)cc2)CC1,–,–,–,–,·,·,·,·,·,
COc1ccc(Cl)cc1NS(=O)(=O)c1cc(Br)cc2c1N(C(=O)C1CC1)CC2,–,–,–,–,·,·,·,·,·,
CCc1ccc(CN(Cc2cn[nH]c2-c2ccc(OC)cc2)C(=O)Nc2ccc(C)c(F)c2)cc1,?,–,–,?,·,·,·,·,·,
O=C(Nc1ccc(Cl)cc1)c1cnn2c1NC(c1ccccc1)=CC2c1ccccc1 (stereo not given),14µM,–,–,?,?,?,–,–,?,
Cc1cccc(CCn2c(=O)c3ccccc3n(CC(=O)Nc3ccccc3F)c2=O)c1,16µM,–,–,–,–,–,–,–,–,
